The text below walks through data of PubChem BioAssay AID950 (NMMLSC, 2007).

Among all 190,000 compounds or so, about 120 (0.063%) were called active. The list comes from a sample in which actives are over-represented; it also holds similar structures and randomly drawn compounds. A number with no mark means an inactive call. Rule as the data show it: active = inhibition above about 40%; inconclusive = no clear call, values can overlap the other calls; inactive = below that.

The target in the assay is Apoptosis regulator Bcl-2 (Homo sapiens) (UniProt P10415). The experiment in a line: inhibitors of Bim-Bcl-2 binding, primary screen, biochemical, multiplexed, human Bcl-2 family (AID 950).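 Also: 0% = no compound wells with probe peptide and 100% = reference peptide inhibitor.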 The settings on record: Bead-based flow cytometry, Bim peptide-Bcl-2 binding; at 10 µM; stronger effect = higher value. For orientation: Flow cytometry measures light scatter and fluorescence of single cells or particles in a stream.
Apoptosis regulator Bcl-2 (Homo sapiens), sequence (P10415 whole entry, looked up): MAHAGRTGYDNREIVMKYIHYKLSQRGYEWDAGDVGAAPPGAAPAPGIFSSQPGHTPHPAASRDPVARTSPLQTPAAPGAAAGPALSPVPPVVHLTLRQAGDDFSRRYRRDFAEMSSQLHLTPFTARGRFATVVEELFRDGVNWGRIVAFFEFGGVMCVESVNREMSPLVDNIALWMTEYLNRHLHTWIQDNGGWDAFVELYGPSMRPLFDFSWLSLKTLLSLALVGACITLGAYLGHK
In the case of `Cc1cc(NC(=O)CSCc2ccccc2C)no1`, the inhibition is -1%.

Regarding `Cc1cccc(-c2nc3ccccc3c(=O)n2NC(=O)Cc2ccc(Cl)cc2)c1`, the inhibition is -11%.

As to `CCOc1ccc(NC(=O)c2ccc(CSc3nnnn3C)cc2)cc1`, the inhibition was -9%.

On to `CC(=O)Nc1ccc(S(=O)(=O)NC2(C(F)(F)F)C(=O)Nc3c2c(=O)[nH]c(=O)n3Cc2ccccc2)cc1` (stereo not drawn), for which the inhibition was -4%.

Regarding `O=C(c1ccc(N2CCOCC2)c([N+](=O)[O-])c1)N1CCN(S(=O)(=O)c2cccs2)CC1`, the inhibition was 0%.

`O=C(CN1CCN(c2ccc(O)cc2)CC1)Nc1cc(S(=O)(=O)N2CCOCC2)ccc1Cl`: the inhibition is 0%.

Consider `O=c1cnnc(Nc2ccccc2)[nH]1`, for which the inhibition was -1%.

Take `Cc1cccc(NC(=O)CN2C(=O)c3ccccc3C2=O)c1C`: the inhibition is 0%.

As for `CN(C)c1ccc(/C=N\S(=O)(=O)c2ccccc2)cc1`, the inhibition is 2%.

For `CCOC(=O)Cn1nnnc1C`, the inhibition is -3%.

For `C/C(CC(=O)Nc1ccc(C)cc1C)=N\NC(=O)C(C)C`, the inhibition was 0%.

In the case of `COc1ccc(CN2CN(C3CCCC3)CSC2=S)cc1`, the inhibition is -4%.

Regarding `COC(=O)Cc1ccc(OCC(=O)Nc2ccc(OC(F)(F)F)cc2)cc1`, the inhibition is -5%.

Consider `O=C(CCC(=O)N1CCCC1)Nc1ccc([N+](=O)[O-])cc1`, for which the inhibition was -2%.

`Cc1cc(C)cc(N(CC(=O)NCCSCc2ccco2)S(C)(=O)=O)c1`: the inhibition is -7%.

For `COc1ccc(NC(=S)NCc2cccs2)c(OC)c1`, the inhibition is -4%.

Turning to `CCCN(CCC)c1ccc(C(O)c2nnc(-c3ccccc3)o2)cc1` (stereo not drawn), the inhibition was -5%.

In the case of `S=C(NCc1ccco1)Nc1ccc2c(c1)OCCO2`, the inhibition was -1%.

In the case of `Nc1nnc(SCn2nnc3ccccc3c2=O)s1`, the inhibition was -5%.

Consider `O=C(NN1C(=O)C2C3C=CC(C3)C2C1=O)c1ccco1` (stereo not drawn), for which the inhibition is -4%.

In the case of `COC(=O)c1cc(C)sc1NC(=O)CC1Nc2ccccc2NC1=O` (stereo not drawn), the inhibition was 0%.

Regarding `O=C(O)Cc1ccc(NCc2ccccc2Cl)cc1`, the inhibition is -3%.

Take `CN(CC(=O)Nc1ccccc1F)CC(=O)Nc1ccccc1Br`: the inhibition was -5%.

Regarding `COc1cccc(NC(=O)COC(=O)CCOc2ccccc2OC)c1`, the inhibition is -2%.

With `O=C(NCc1ccc(Cl)cc1)NCc1ccc(Cl)cc1`, the inhibition was -4%.

`COc1cccc(CNC(=O)CCC2CCCN(C(=O)c3cc(C)[nH]n3)C2)c1` (stereo not drawn): the inhibition was -4%.

With `CCOc1ccc(NC(=O)CC2C(=O)N(c3ccccc3)C(=O)N2CCOC)cc1` (stereo not drawn), the inhibition was 1%.

Regarding `C=CS(=O)c1sc(Cl)c(N2CCOCC2)c1[N+](=O)[O-]` (stereo not drawn), the inhibition was 14%.

Regarding `CCOC(=O)CCNC(=O)N1CCCC(C(=O)c2ccccc2SC)C1` (stereo not drawn), the inhibition is 2%.

Consider `CN1CCN(CC(=O)Nc2cccc([N+](=O)[O-])c2)CC1`, for which the inhibition is -1%.

As for `CCOC(=O)COc1ccc([N+](=O)[O-])cc1`, the inhibition is -1%.

`O=C(CNCc1ccco1)Nc1cc(S(=O)(=O)N2CCOCC2)ccc1N1CCCC1`: the inhibition was -2%.

As for `Cc1nc2sc3c(c2c(=O)n1NC(=O)CCl)CCCC3`, the inhibition was -3%.

`CSCc1cc(N(C)C)nc(SCc2ccc(Cl)cc2Cl)n1`: the inhibition was 76% (active).

In the case of `O=C(Nc1ccccc1C(=O)N1CCCCCC1)c1ccccc1Cl`, the inhibition was -4%.

Regarding `COCCCNCCOCCOc1ccc(Cl)cc1Br`, the inhibition is 1%.

In the case of `Cc1ccc(NC(=O)Nc2cccc(C(F)(F)F)c2)nc1`, the inhibition is 0%.

As to `CCN(CC(=O)NCc1cccs1)C(=O)c1ccccc1F`, the inhibition was 1%.

In the case of `CC(CC(=O)C1C(C)C=CCC1(C)C)NNC(N)=O` (stereo not drawn), the inhibition is -3%.

As for `Fc1cccc(CSc2nnc3ccc(-c4ccncc4)nn23)c1`, the inhibition was 3%.

`O=C(c1ccc(Br)o1)N(c1ccccn1)C1CCCCC1`: the inhibition is -16%.

With `COCCOC(=O)c1c(C)oc2cc(Br)c(OCC(N)=O)cc12`, the inhibition is 0%.

For the compound `Cc1ccc(C(=O)N2CC(=O)Nc3ccccc32)o1`, the inhibition was -6%.

Regarding `CC12CN(NC(=O)c3ccc(Cl)cc3)C3(C#N)CC1CCC23C` (stereo not drawn), the inhibition was 0%.

`CC(C)=CCN1CCN(Cc2ccc(Oc3ncccn3)cc2)CC1CCO` (stereo not drawn): the inhibition was 1%.

With `CC1(C)CC(=O)C(C2c3ccccc3S(=O)(=O)c3ccccc32)C(=O)C1`, the inhibition is 0%.

On to `COc1cccc(CN(C)CC(=O)NCc2ccccc2Cl)c1OC`, for which the inhibition is 0%.

`CCC(NC(=O)c1ccccc1NC(=O)c1ccccc1)C(=O)NNC(=O)CSc1nc2ccccc2o1` (stereo not drawn): the inhibition is -6%.

In the case of `O=C(COc1ccc(Cl)cc1)NCc1nnc(SCC(=O)NCC2CCCO2)o1` (stereo not drawn), the inhibition was -2%.

As for `CCOCCCn1c(NN)nc2ccccc2c1=O`, the inhibition was -5%.

As to `c1ccc(Cc2cc[n+](Cc3ccccc3)cc2)cc1`, the inhibition was 0%.

Regarding `CCC(=O)Nc1ccc(Nc2nc(Cl)nc(Nc3ccc(NC(=O)CC)cc3)n2)cc1`, the inhibition is 0%.

Turning to `COC(=O)C1=C(C)N(C)C(=S)NC1c1cc(OC)ccc1OC` (stereo not drawn), the inhibition was -5%.

For `COc1ccc(C(=O)C2CCCN(Cc3cccn3-c3ccccn3)C2)c(C)c1` (stereo not drawn), the inhibition is 0%.

`O=S(=O)(c1ccccc1)c1nc(-c2ccccc2F)oc1NCc1cccnc1`: the inhibition was 2%.

As for `COCCCNC(NC(=O)c1ccc(OC)cc1)C(Cl)(Cl)Cl` (stereo not drawn), the inhibition was 0%.

`CCN(CC)CCCNC(=O)Cn1cnc2sc(C)c(S(=O)(=O)N3CCN(c4ncccn4)CC3)c2c1=O`: the inhibition was -3%.

In the case of `Cc1cc(C)c(C2C3=C(Nc4c2c(C)nn4-c2ccccn2)c2ccccc2C3=O)c(C)c1` (stereo not drawn), the inhibition is -2%.

With `O=C(NCc1ccccc1)C1=C[C@@H](C2CCCCC2)C[C@@H](OCc2ccc(CO)cc2)O1`, the inhibition is -1%.

On to `O=C(O)CCCCCNc1ncnc2ccc(Br)cc12`, for which the inhibition was 3%.

Turning to `COc1ccc(N2CCN(C(=S)Nc3ccc(S(N)(=O)=O)cc3)CC2)cc1`, the inhibition was -3%.

Regarding `CCOc1ccc(-c2ccc(SCC(=O)N3CCOCC3)nn2)cc1`, the inhibition was -3%.

`CSc1ccc(/C=N/NC(=O)c2cccc(Cl)c2)cc1`: the inhibition is -7%.

Broadly, the inhibition is the relative decrease from the control value, in per cent.
